Calls of active or inactive are those of the source.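 How the source made its calls: active means max inhibition of at least 60%; inconclusive means max inhibition above 30% but below 60%; inactive means max inhibition of 30% or less.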
Target: Follicle-stimulating hormone receptor (Homo sapiens) (UniProt P23945)
Test: qHTS for antagonists of the Thyroid Stimulation Hormone Receptor: Hit Validation with Follickle Stimulating Hormone Receptor (FSHR)
Conditions: FSHR-expressing cells, cAMP HTRF, antagonist counterscreen; hits give high values
From the text: The thyroid-stimulating hormone receptor (TSHR) is a member of the 7 trans-membrane-spanning receptor (7TMR) family of cell surface receptors. TSHR-mediated hyperthyroidism is important in thyroid pathology. The development of small molecule antagonists of TSHR may lead to therapeutic approaches for TSHR-mediated hyperthyroidism caused by constitutively activating mutations or stimulating auto-antibodies associated with Graves' disease. Graves' disease is the leading cause of hyperthyroidism and is caused by autoantibodies that stimulate TSHR (TsAbs) causing thyroid growth and unregulated overproduction of thyroid hormones and existing treatments have liabilities (agranulocytosis). In addition, TSHRs are known to be expressed in multiple extrathyroidal tissues including bone, brain, kidney, testis, fat and cells of the immune system but the role of the TSHR in these tissues is not clear. Therefore, TSHR antagonists/inverse agonists could be used as probes of extrathyroidal TSHR function. Finally, TSHR inverse agonists, which are a subclass of antagonists that inhibit agonist-independent (or basal or constitutive) TSHR signaling, could be used to inhibit TSH-independent signaling in patients with recurrent or metastatic thyroid cancer who are receiving thyroid hormone to suppress TSH. […]

Follicle-stimulating hormone receptor (Homo sapiens), sequence (P23945 whole entry, looked up): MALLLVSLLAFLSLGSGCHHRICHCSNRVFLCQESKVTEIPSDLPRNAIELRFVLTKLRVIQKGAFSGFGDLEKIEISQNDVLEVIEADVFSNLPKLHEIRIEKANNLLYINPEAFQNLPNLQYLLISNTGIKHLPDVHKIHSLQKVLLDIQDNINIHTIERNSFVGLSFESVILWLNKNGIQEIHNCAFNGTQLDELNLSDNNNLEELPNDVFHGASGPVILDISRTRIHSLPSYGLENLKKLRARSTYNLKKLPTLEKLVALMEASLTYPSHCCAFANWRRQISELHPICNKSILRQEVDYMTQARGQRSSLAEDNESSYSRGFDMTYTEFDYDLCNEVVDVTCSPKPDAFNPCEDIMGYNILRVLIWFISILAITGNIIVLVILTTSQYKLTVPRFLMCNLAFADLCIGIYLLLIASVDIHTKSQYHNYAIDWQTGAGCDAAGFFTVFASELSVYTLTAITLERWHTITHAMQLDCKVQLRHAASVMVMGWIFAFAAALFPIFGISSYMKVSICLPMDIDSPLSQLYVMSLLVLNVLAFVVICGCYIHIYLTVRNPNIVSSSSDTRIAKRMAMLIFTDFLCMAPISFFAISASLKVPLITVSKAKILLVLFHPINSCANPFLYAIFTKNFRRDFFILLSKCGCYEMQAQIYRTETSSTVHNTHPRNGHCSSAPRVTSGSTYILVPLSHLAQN

## COC(=O)C1=C(c2ccc(-c3ccccc3)c(F)c2)C[C@@H]2CC[C@H]1N2C(=O)NCCOc1ccccc1
  max inhibition: 79.5% (active)
